HT1080 IDH1KD tx = qHTS for induction of synthetic lethality in tumor cells producing 2HG: qHTS for the HT-1080-IDH1KD cell line. HT-1080 IDH1 knockdown viability, ATP luminescence, 48 h. Potency, µM (top dose mostly 46.1 µM), for the others: top-dose activity, negative = toxicity, most hits filed as cytotoxic. hit rate 2% among 360,000;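 also: 0% = DMSO wells and -100% = cell-free medium wells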
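Knockdown cells (IDH1KD HT-1080) received compounds 2 h after plating at 750 cells/well and were kept 48 h at 37 °C in 5% FBS RPMI. A CellTiter-Glo luminescence read gave % activity for curve fitting.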
KB-3-1 tox = qHTS assay for MDR1-selective chemotherapeutics: Primary screen using the parental adenocarcinoma cell KB-3-1 | Potency, µM (doses to about 46.1 µM), most hits filed as cytotoxic | KB-3-1 viability, CellTiter-Glo ATP luminescence, 72 h | hit rate 1.4% among 400,000 | AID 1347075, 2019; also: % is scaled to controls: 0 for no effect and ±100 for the full control effect; nearly all actives have a fitted effect of over 60% in size
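Luminescent ATP read-out (CellTiter-Glo) measures survival of drug-naive KB-3-1 cells after 72 h compound exposure at 37 °C. Titration series was screened from lowest to highest concentration, with DMSO vehicle plates as background controls.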
MCF10A rerep = A quantitative high throughput screen for small molecules that induce DNA re-replication in MCF 10a normal breast cells | MCF 10A DNA re-replication, Hoechst nuclear intensity, 48 h | Potency, µM (doses to about 46.1 µM), for inactives: at the highest dose activity, positive = re-replication, usual class: activators | hit rate 2.9% among 350,000; also: % of control where 0% means no effect; nearly all actives have a fitted effect of over 50% in size
SW480 rerep = A quantitative high throughput screen for small molecules that induce DNA re-replication in SW480 colon adenocarcinoma cells; SW480 DNA re-replication, Hoechst DNA content imaging, 48 h; hit rate 1.8% among 340,000; AID 624297, 2012; Potency, µM (doses to about 46.1 µM), for inactives: at the highest dose re-replication activation, actives largely listed as activators; also: % of control where 0% means no effect; nearly all actives have a fitted effect of over 55% in size
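Readout is total intensity of Hoechst-stained nuclei, excited at 405 nm and collected at 500-530 nm. Compound treatment lasted 48 hr at 37 C in 5% CO2 before staining.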
KB-V1 MDR tox = qHTS assay for MDR1-selective chemotherapeutics: Primary screen using the drug-selected MDR subline cells KB-V1; KB-V1 MDR cells viability, CellTiter-Glo, 72 h; Potency, µM (top dose mostly 46.1 µM), usual class: cytotoxic; hit rate 3.4% among 400,000; also: % is scaled to controls: 0 for no effect and ±100 for the full control effect; nearly all actives have a fitted effect of over 60% in size
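KB-V1 MDR subline cells in DMEM (phenol-red free, 10% FBS) exposed to compounds in qHTS concentration series for 72 h at 37 degrees C. Viability read by CellTiter-Glo luminescence; concentration-effect curves fitted after normalization and correction.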
HT1080NT lethal = qHTS for induction of synthetic lethality in tumor cells producing 2HG: qHTS for the HT-1080-NT fibrosarcoma cell line | HT-1080-NT fibrosarcoma viability, CellTiter-Glo ATP luminescence, 48 h | Potency, µM (doses to about 46.1 µM), for inactives: at the highest dose activity, negative = less viability, hits mostly cytotoxic | hit rate 1.6% among 360,000;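 also: NT is the 2HG producing partner of a matched IDH1 knockdown line; 0% = DMSO-treated cells and -100% = media-only wells without cells; nearly all actives have a fitted effect of over 55% in size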
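A 48-hour cytotoxicity screen used HT-1080-NT cells plated 2 hours before compound delivery. ATP-based CellTiter-Glo luminescence measured viability, normalized to DMSO and no-cell controls.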
Starred values were filed as active, the others as inactive; i = inactive; u = inconclusive; x = not tested or not shown; ! = not confirmed by another sample; [ ] = dose if it differs, or a comment. Compounds with a hit are over-represented: about 7.9% of the library has one in this group of screens. Calls follow the shape of the dose curve; as a rule, active = well fitted curve in the direction sought with a large enough effect; inconclusive = small, poorly fitted or top-dose-only effect, or another doubt; inactive = no such curve, though single readings can be large; an effect the other way counts as inactive or inconclusive. Potency is read from the fitted curve at half-maximal effect.

SMILES | HT1080 IDH1KD tx | KB-3-1 tox | MCF10A rerep | SW480 rerep | KB-V1 MDR tox | HT1080NT lethal
Cc1cccc(Nc2cnn(C34CC5CC(CC(CC(=O)O)(C5)C3)C4)c(=O)c2Cl)c1 | -9% | i | -22% | -13% | i | -14%
COCCn1nnnc1C(c1cc2cc(OC)ccc2[nH]c1=O)N1CCC(Cc2ccccc2)CC1 (centres undefined) | -2% | u | u | 19% | u | 0%
O=C(N/N=C/c1c[nH]c2ccccc12)c1ccc2c(c1)OCCO2 | 21µM* | i | 16µM* | u | u | u
CCCCS(=O)(=O)/C=C\C1C2C=CC(C2)C1S(=O)(=O)CCCC (centres undefined) | -1% | i | 11% | 6% | i | -4%
Cc1cn([C@H]2C[C@H](O)[C@@H](CNCc3ccccc3OCCCN3CCOCC3)O2)c(=O)[nH]c1=O | 2% | i | x | x | i | -5%
O=c1cnnc(N/N=C/c2ccc3c(c2)OCO3)[nH]1 | 0% | u | -2% | 3% | 7.3µM* | -2%
Cc1ccc(CNC(=O)Cn2c(=O)n(Cc3ccccc3)c(=O)c3c2c2cc(C)ccc2n3C)cc1 | x | i | x | x | u | x
COc1ccc2c(c1OC)C(=O)OC2[C@H]1c2c(cc3c(c2OC)OCO3)CCN1C (some centres undefined) | x | x | 14% | 7% | x | x
CSc1cc(-c2ccc(Cl)cc2)n(Cc2ccccc2)c(=O)c1C#N | 6% | 16µM* | 15% | -3% | i | 5%
COc1ccc(C2=C3C(=O)OCC3Cc3ncn(Cc4ccccc4)c32)cc1 (centres undefined) | 6% | i | 2% | -3% | i | 18%
Clc1cccc(Cl)c1Cn1cnc2c(N3CCCCCC3)ncnc21 | -4% | i | -4% | u | 8.2µM* | -6%
N#Cc1nc(-c2ccc(F)cc2)oc1NCCN1CCOCC1 | -7% | i | 12% | -16% | u | -2%
COc1cc2oc(=O)c(CC(=O)NCc3ccc(OC)c(OC)c3)c(C)c2cc1Cl | x | i | x | x | i | x
CCN(CCNC(=O)c1ccc(CSc2nc3ccncc3[nH]2)cc1)c1ccccc1 | 5% | i | u | -7% | i | 0%
CC1(C)CC2CC(C)(CN2S(=O)(=O)c2ccc(C(=O)Nc3ccc(Cl)c(S(=O)(=O)N4CCOCC4)c3)cc2)C1 (centres undefined) | -14% | 2.9µM* | -1% | 15% | 2.9µM* | -10%
C[n+]1cc2c3c(ccc2c2ccc4cc5c(cc4c21)OCO5)OCO3 | 1.4µM* | x | 17% | -2% | x | 2.5µM*
COc1ccc(CNC(=O)c2ccc(CS(=O)(=O)Cc3ccccc3F)o2)cc1 | 6% | i | 0% | -26% | u | 0%
O=Cc1cc(N=Nc2ccccc2Cl)ccc1O | u | u | -19% | -4% | u | u
O=C1c2ccccc2C2(c3ccccc3)N1CCN2C(=O)C(Cl)(Cl)Cl (centres undefined) | u | u | u | u | 16µM* | u
O=C(CN1C(=O)CC(c2ccco2)Sc2ccccc21)Nc1ccc(C(F)(F)F)cc1 (centres undefined) | x | i | x | x | u | x
CN1CCN(C2=Cc3ccccc3Sc3cc(F)ccc32)CC1 | u | u | -2% | -6% | u | 16µM*
O=C1CN(c2nc(-c3cccs3)nc3sc4c(c23)CCCC4)CCN1 | 13µM* | i | u | 3% | u | u
COc1ccc(-n2c(NC(=O)c3ccco3)c(C#N)c3nc4ccccc4nc32)cc1 | -13% | u | 8.2µM* | 18µM* | 21µM* | -21%
COc1ccc(C(=O)N2CCCC(c3cc(C(=O)NCc4cccnc4)no3)C2)cc1 (centres undefined) | -11% | i | x | x | i | 1%
CC(SCc1ccccc1)C(=O)Nc1ccc2c(c1)OCO2 (centres undefined) | 4% | i | 1% | -9% | 18µM* | 5%
SMILES | HT1080 IDH1KD tx | KB-3-1 tox | MCF10A rerep | SW480 rerep | KB-V1 MDR tox | HT1080NT lethal
CC(=O)Nc1cc(-c2ccsc2)cn2c(-c3ccc(F)cc3)cnc12 | u | i | x | x | i | u
Oc1ccc(-c2nccc(-c3ccccn3)n2)cc1 | 6% | i | 3% | -15% | i | 17%
COC(=O)c1cccc(NC(=O)CCc2cc(OC)c(OC)c(OC)c2)c1 | 1% | i | 10% | -45% | i | 4%
Cc1csc(Sc2nc3c(c(=O)[nH]c(=O)n3C)n2CCCc2ccccc2)n1 | -1% | u | 9% | -15% | 4.1µM* | -1%
Cc1ccc(NC(=O)COC(=O)Cn2cnc3ccccc32)c(C)c1 | -1% | i | 9% | -5% | i | 8%
CC(C)(C)C1CCC(=NNc2ccc(S(N)(=O)=O)cc2[N+](=O)[O-])CC1 (centres undefined) | 18µM* | u | u | 14% | i | u
O=C(c1ccco1)N1CCN(c2ncnc3c2nnn3Cc2ccccc2Cl)CC1 | -17% | i | -8% | -16% | 5.8µM* | 2%
CCc1nn2c(=O)cc(COC(=O)CNC(=O)COc3ccc(C)cc3)nc2s1 | x | i | x | x | i | x
Cc1ccnc(NC(=O)c2ccc3c(c2)OCO3)c1 | u | 16µM* | 0% | -19% | 18µM* | u
CCCOC(=O)c1[nH]c2c(c1C)C(=O)CC(c1ccc(OC)c(OC)c1)C2 (centres undefined) | -1% | i | 0% | 0% | u | -5%
N#Cc1c(NC(=O)CSc2ncn[nH]2)sc2c1CCCC2 | -9% | u | u | -5% | u | -24%
CC(=O)N1CC(C)Sc2ccc(S(=O)(=O)NCCc3ccc(C)cc3)cc21 (centres undefined) | -13% | i | u | -29% | i | 6%
CSc1nc(-c2ccccc2)c(C#N)c(=O)[nH]1 | -4% | i | 0% | -1% | i | 0%
COCCCNC(=O)c1c(N)n(-c2ccc3c(c2)OCO3)c2nc3ccccc3nc12 | u | i | 10µM* | 6.5µM* | i | u
O=C(NCc1cccnc1)C1CC(c2ccc(Cl)c(Cl)c2)=NO1 (centres undefined) | -30% | u | 9.2µM* | 14% | u | -24%

Screening results: PubChem, National Center for Advancing Translational Sciences (NCATS)
